Experimental data reported in PubChem BioAssay (EPA / NIEHS).
Several values for one entry are separate records, joined by “and”; a condition that tells them apart may be missing. Equal entries are not always repeated. Records with an inconclusive call do not appear. Activity calls are given as the source filed them. The calls were made as follows, unless noted: active = hit-call score of the fitted dose curve at least 0.9, where 1 is the maximum; inactive = score below 0.9.

Key:
[1] = ACEA_ER_80hr: ACEA Biosciences xCELLigence Real-Time Cell Analysis on Estrogen Receptor Agonism for Proliferation (AID 2282667; active = hit-call score of the fitted dose curve at least 0.9, where 1 is the maximum); conditions: T47D proliferation, impedance (xCELLigence), 80 h
Procedure, shortened: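 Real-time electrical impedance tracked growth of the human breast line T47D, with the 80 h post-dosing value used. Dosing spanned eight 1:4 steps down from a 100 uM final top concentration, run in duplicate.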

[2] = APR_HepG2_CellCycleArrest_24hr: Apredica 24-hour HepG2 Assay for Cell Cycle Arrest (AID 2282905); conditions: imaging, actives raise or lower the signal;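 also: cell cycle arrest scored as ratio of 2N to 4N nuclear DNA content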
Procedure, shortened: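 Step one: dose HepG2 with test compounds, 0.39–200 uM, 0.5% DMSO, 24 hr. Step two: fix, permeabilize, stain nuclei with Hoechst 33342. Step three: image six fields per well at 20x, quantify DNA content, fit bidirectionally relative to DMSO.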

[3] = APR_HepG2_NuclearSize_24hr: Apredica 24-hour HepG2 Assay for Nuclear Size (AID 2282907); conditions: high-content imaging, actives raise or lower the signal
Procedure, shortened: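 After fixation and permeabilization, 24-hr-treated HepG2 cells were stained with Hoechst 33342 and imaged on an ArrayScan (20x). Doses spanned 0.39–200 uM in duplicate. Nuclear diameter changes in either direction were fitted relative to 0.5% DMSO controls.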

[4] = APR_HepG2_CellLoss_24hr: Apredica 24-hour HepG2 Assay for Cell Loss (AID 2282908); conditions: high-content imaging;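 as to AC50: fit in both directions so a hit may be cell loss or gain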
Procedure, shortened: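 Duplicate wells received compound at ten concentrations (0.39–200 uM; final DMSO 0.5% v/v). After fixation with formaldehyde, nuclei stained with Hoechst 33342 were imaged at 20x. Loss or gain of cell count was fitted relative to DMSO controls.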

[5] = APR_HepG2_MitoticArrest_24hr: Apredica 24-hour HepG2 Assay for Mitotic Arrest (AID 2282910); conditions: high-content imaging, actives raise or lower the signal
Procedure, shortened: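 HepG2, 24 hr dosing, 0.39–200 uM, 0.5% DMSO final. Formaldehyde-fixed, Triton-permeabilised, anti-phospho-histone H3 plus Hoechst. ArrayScan imaging at 20x; bidirectional fit vs DMSO baseline.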

[6] = APR_HepG2_MitoMembPot_24hr: Apredica 24-hour HepG2 Assay for Mitochondrial Membrane Potential (AID 2282911); conditions: imaging, actives raise or lower the signal
Procedure, shortened: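 Cells are dosed for 24 hr across 0.39 to 200 uM with solvent held at 0.5% DMSO. They are then stained with 250 nM MitoTracker Red CMXRos for 30 min, fixed in 3.7% formaldehyde and imaged.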

[7] = APR_HepG2_MitoMass_24hr: Apredica 24-hour HepG2 Assay for Mitochondrial Mass (AID 2282912); conditions: high-content imaging, actives raise or lower the signal
Procedure, shortened: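 Readout: fluorescence of MitoTracker Red CMXRos (250 nM, added 30 min pre-fixation) in fixed HepG2 cells imaged by HCS. Exposure lasted 24 hr at 0.39–200 uM; increases and decreases were both fitted relative to DMSO.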

[8] = APR_HepG2_p53Act_24hr: Apredica 24-hour HepG2 Assay for p53 Activation (AID 2282913); conditions: high-content imaging, actives raise or lower the signal;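 also: p53 protein immunofluorescence averaged per cell in HepG2 with Hoechst nuclei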
Procedure, shortened: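 Human HepG2 liver cells; 24 hr cpd treatment, 0.39–200 uM, 0.5% DMSO final. Fixed in 3.7% formaldehyde, permeabilized with 0.5% Triton X-100, stained with anti-p53/Cy5 plus Hoechst 33342. Six images per well at 20x; gain or loss vs DMSO.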

[9] = APR_HepG2_CellCycleArrest_72hr: Apredica 72-hour HepG2 Assay for Cell Cycle Arrest (AID 2282914); conditions: high-content imaging, actives raise or lower the signal
Procedure, shortened: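 Read-out is Hoechst-stained nuclear DNA content measured by automated fluorescence imaging (20x, six images per well), fitted in both directions relative to DMSO. Human HepG2 liver cells received 0.39–200 uM compound for 72 hr at 0.5% v/v DMSO.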

[10] = APR_HepG2_CellLoss_72hr: Apredica 72-hour HepG2 Assay for Cell Loss (AID 2282915); conditions: high-content imaging
Procedure, shortened: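 HepG2 cells exposed 72 h to compound at 0.39–200 uM (10 concentrations, duplicate) in 0.5% DMSO. Fixed with 3.7% formaldehyde and Hoechst 33342-stained. Imaged at 20x; nuclear count gives cell number, fitted bidirectionally versus DMSO.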

[11] = APR_HepG2_MicrotubuleCSK_24hr: Apredica 24-hour HepG2 Assay for Microtubule CSK Stabilty (AID 2282909); conditions: HepG2 microtubule cytoskeleton imaging, actives raise or lower the signal
Procedure, shortened: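 Microtubule stability is scored from tubulin immunofluorescence in fixed HepG2 cells imaged at 20x. Cells receive ten compound concentrations up to 200 uM for 24 h; taxol and DMSO serve as positive and negative controls.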

[12] = APR_HepG2_CellCycleArrest_1hr: Apredica 1-hour HepG2 Assay for Cell Cycle Arrest (AID 2282666); conditions: high-content imaging, actives raise or lower the signal
Procedure, shortened: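 Cell cycle arrest scored from nuclear DNA content (Hoechst 33342) using high-content imaging of fixed HepG2 cells after 1 h treatment across 0.39–200 uM, in duplicate. Gain or loss fitted relative to 0.5% DMSO.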

[13] = APR_HepG2_CellLoss_1hr: Apredica 1-hour HepG2 Assay for Cell Loss (AID 2282668); conditions: high-content imaging;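 also: curves fitted both ways against DMSO so gain or loss of cells counts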
Procedure, shortened: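 Cell number comes from high-content imaging of Hoechst-labelled nuclei in fixed HepG2 cells. Cells were exposed for 1 h to ten concentrations from 0.39 to 200 uM in 0.5% DMSO. Gain or loss was fitted against DMSO controls.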

[14] = APR_HepG2_MicrotubuleCSK_1hr: Apredica 1-hour HepG2 Assay for Microtubule CSK Stabilty (AID 2282669); conditions: HepG2 microtubule cytoskeleton imaging, actives raise or lower the signal
Procedure, shortened: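 Alpha-tubulin immunofluorescence, imaged by automated high-content microscopy with Hoechst nuclear segmentation, measured cytoskeletal change after 1 h dosing of HepG2 at 0.39–200 uM in 0.5% DMSO. Activity fitted in both directions relative to DMSO.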

[15] = APR_HepG2_NuclearSize_1hr: Apredica 1-hour HepG2 Assay for Nuclear Size (AID 2282670); conditions: high-content imaging, actives raise or lower the signal
Procedure, shortened: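 Nuclear size measured by high-content imaging of Hoechst 33342 nuclear stain after formaldehyde fixation; human HepG2 line exposed 1 hr to compounds at 0.39–200 uM in 0.5% DMSO, with bidirectional curve fitting relative to DMSO.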

[16] = APR_HepG2_MitoticArrest_1hr: Apredica 1-hour HepG2 Assay for Mitotic Arrest (AID 2282672); conditions: high-content imaging, actives raise or lower the signal
Procedure, shortened: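 Ten-point concentration series (0.39 to 200 uM, duplicates, 0.5% v/v DMSO) applied to human HepG2 liver cells for 1 hr. High-content imaging of phospho-histone H3 and Hoechst-stained nuclei after fixation and permeabilization; DMSO-normalised bidirectional fit.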

[17] = APR_HepG2_P-H2AX_1hr: Apredica 1-hour HepG2 Assay for H2AX Phosphorylation (AID 2282673); conditions: high-content imaging, actives raise or lower the signal
Procedure, shortened: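 Phospho-H2A.x immunofluorescence (1:200, FITC secondary) plus Hoechst nuclear stain, quantified by high-content imaging in HepG2 after 1 hr compound exposure. Ten concentrations, 0.39 to 200 uM, in duplicate with 0.5% DMSO; fit both directions against DMSO.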

[18] = APR_HepG2_MitoMass_1hr: Apredica 1-hour HepG2 Assay for Mitochondrial Mass (AID 2282674); conditions: high-content imaging, actives raise or lower the signal
Procedure, shortened: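 Mitochondrial mass is taken from MitoTracker Red CMXRos (250 nM, 30 min, pre-fixation) fluorescence imaged at 20x in HepG2 cells. Exposure lasted 1 hr across ten concentrations, 0.39 to 200 uM, 0.5% DMSO; DMSO baseline, bidirectional fitting.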

[19] = APR_HepG2_MitoMembPot_1hr: Apredica 1-hour HepG2 Assay for Mitochondrial Membrane Potential (AID 2282675); conditions: imaging, actives raise or lower the signal
Procedure, shortened: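 Mitochondrial membrane potential read as MitoTracker Red CMXRos intensity by automated imaging of fixed HepG2 cells. Dye at 250 nM for 30 min pre-fixation; compounds 0.39 to 200 uM for 1 hour, duplicate wells, 0.5% DMSO.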

[20] = APR_HepG2_StressKinase_1hr: Apredica 1-hour HepG2 Assay for Stress Kinase (AID 2282906); conditions: HepG2 stress kinase (phospho-c-Jun) imaging, actives raise or lower the signal
Procedure, shortened: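 High-content imaging of phospho-c-Jun immunostaining (with Hoechst nuclear identification) after a 1 h exposure of HepG2 cells to 10 concentrations from 0.39 to 200 uM, final DMSO 0.5%. Fitted bidirectionally against DMSO.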

Measured: AC50

Sc1ccccc1
inactive: [1]

CC(c1ccc(O)cc1)(c1ccc(O)cc1)c1ccc(O)cc1
inactive: [2] | [3] | [9]
active: [1] 1.54 µM | [4] 113 µM | [5] 107 µM | [6] 29.5 µM | [7] 109 µM | [8] 104 µM | [10] 115 µM

CC(C)(c1ccccc1)c1ccc(O)cc1
inactive: [2] | [3] | [11] | [5] | [6] | [7] | [8]
active: [1] 483 nM [middle of 4 runs] | [4] 84.6 µM | [10] 63.3 µM

C[C@]12CCC(=O)C=C1CC[C@@H]1[C@@H]2CC[C@]2(C)C(=O)CC[C@@H]12
inactive: [2] | [3] | [4] | [11] | [5] | [6] | [7] | [8] | [10]
active: [1] 50 µM and 9.92 µM

Nn1cnnc1
active: [1] 60.3 µM
inactive: [2] | [3] | [4] | [5] | [6] | [7] | [8] | [9] | [10]

Cc1cc2c3c(c1)C(c1ccccc1)=N[C@@H](NC(=O)c1ccncc1)C(=O)N3CC2
inactive: [1] | [2] | [3] | [4] | [11] | [5] | [6] | [7] | [8] | [9]
active: [10] 90.9 µM

ClC1=C(Cl)[C@]2(Cl)[C@@H]3[C@H]4C[C@H]([C@@H]5O[C@H]45)[C@@H]3[C@@]1(Cl)C2(Cl)Cl
inactive: [2] | [3] | [4] | [11] | [5] | [7] | [8] | [10]
active: [1] 50 µM | [6] 59.3 µM

O=S(=O)(O)C(F)(F)C(F)(F)C(F)(F)C(F)(F)F
inactive: [1] | [2] | [3] | [4] | [11] | [5] | [6] | [7] | [8] | [10]

CCSC(=O)N(CC)C1CCCCC1
not listed: [1] | [8] | [9]
inactive: all other assays above

CCCCCCCCCC[N+](C)(C)CCCCCCCCCC
active: [2] 43 µM | [4] 4.36 µM | [11] 10.9 µM | [5] 4.34 µM | [6] 26 µM | [9] 48.2 µM | [10] 3.25 µM
inactive: [1] | [3] | [7] | [8]

Cc1ccccc1[N+](=O)[O-]
inactive: [1] | [2] | [3] | [4] | [11] | [5] | [6] | [7] | [8] | [10]

CN(C)c1nc(=O)n(C2CCCCC2)c(=O)n1C
not listed: [1] | [8]
inactive: all other assays above

CCNc1nc(NC(C)C)nc(SC)n1
not listed: [1] | [8] | [11]
inactive: all other assays above

Cc1cc(O)ccc1Cl
inactive: [1] | [2] | [3] | [4] | [11] | [5] | [6] | [7] | [8] | [9] | [10]

CCC(C)(CC)c1cc(NC(=O)c2c(OC)cccc2OC)on1
active: [10] 66.4 µM
not listed: [1] | [8] | [11]
inactive: all other assays above
